Nrf2 activator: activators of Nrf2 (ARE) signaling | 0.31% of 410,000 active | AID 624171 | Potency, µM (highest dose often 46.1 µM), actives largely listed as activators | AREc32 ARE-luciferase reporter (MCF7-derived line), luminescence, 24 h; also: nearly all actives have a fitted effect of over 65% in size
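Reporter line AREc32 (ARE-Fluc), seeded overnight in OPTI-MEM with 5% FBS; compound pin-transferred, 24 hr at 37 deg C, 5% CO2; luminescent read-out.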
Anesthetic bind: binds horse apoferritin like a general anesthetic; P02791; apoferritin/1-aminoanthracene competitive binding, fluorescence; Potency, µM (doses to about 77.5 µM), actives largely listed as inhibitors; 0.074% of 350,000 active; AID 485281; also: nearly all actives have a fitted effect of over 20% in size
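Horse-spleen apoferritin (10 uM) was mixed with 50% saturated 1-aminoanthracene in PBS, exposed to compounds for 10 min at room temperature, and read for fluorescence (ex 380 nm, em 535 nm). Competitive displacement was fitted with a four-parameter Hill equation.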
Giardia kill: Giardia lamblia killing; Giardia lamblia trophozoite viability; activity change, % at 7.66 µM, hits read low; 0.15% of 340,000 active; in the data active = activity change below about -80%; inconclusive = between about -30% and that limit;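 also: parasites exposed to compound for two days anaerobically before the ATP read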
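ATP-content bioluminescence gauges trophozoite survival. Cells (100/well) receive compound and incubate anaerobically for 48 hrs at 37 deg C; detection reagent follows for 15-30 min at room temperature.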
IDH1 R132H inh: blocks human mutant IDH1 R132H enzyme; O75874; IDH1-R132H enzyme, NADPH consumption, diaphorase/resazurin fluorescence; Potency, µM (top dose mostly 76.6 µM), most hits filed as inhibitors; 0.093% of 390,000 active; AID 602179; also: nearly all actives have a fitted effect of over 65% in size
Target sequence (O75874 whole entry R132H, stated change not applied): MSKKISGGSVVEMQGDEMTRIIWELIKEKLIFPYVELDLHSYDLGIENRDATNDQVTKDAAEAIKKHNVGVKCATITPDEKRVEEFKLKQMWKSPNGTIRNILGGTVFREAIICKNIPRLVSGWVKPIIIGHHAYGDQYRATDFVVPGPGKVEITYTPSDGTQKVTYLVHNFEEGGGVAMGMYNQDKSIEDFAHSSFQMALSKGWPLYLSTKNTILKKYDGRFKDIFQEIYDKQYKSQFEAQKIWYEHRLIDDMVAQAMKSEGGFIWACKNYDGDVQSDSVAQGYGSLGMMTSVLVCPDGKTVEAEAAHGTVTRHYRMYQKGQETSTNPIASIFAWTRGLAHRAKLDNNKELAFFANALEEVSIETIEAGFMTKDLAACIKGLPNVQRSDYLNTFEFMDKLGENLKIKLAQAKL
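IDH1-R132H (0.5 ug/mL dispensed) in pH 7.5 Tris buffer was preincubated 30 min with compound, then given a substrate mix of 0.016 mM NADPH and 2 mM alpha-KG for 80 min at room temperature; remaining NADPH was read by diaphorase/resazurin fluorescence.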
A549 viability: counter-screen for Nrf2 inhibitors: cytotoxicity in A549 cells | Potency, µM (series often up to 46 µM), most hits filed as inhibitors | 0.16% of 390,000 active | A549 ARE-Fluc cells, CellTiter-Fluor viability, 18-24 h
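A549 ARE_Fluc cells in 5% FBS OPTI-MEM were exposed to compounds in concentration-response for 18-24 h at 37 deg C. Viability was read by CellTiter-Fluor fluorescence (Ex 405/Em 525) after 30 min, before the luciferase read.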
Nrf2 inh: Nrf2 pathway inhibition | A549 ARE-Fluc reporter, luciferase luminescence, 18-24 h | Potency, µM (titrated, usually from 46 µM), hits mostly inhibitors | 2.1% of 360,000 active; also: nearly all actives have a fitted effect of over 60% in size
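Quantitative HTS in A549 cells stably bearing an antioxidant response element-firefly luciferase construct. Inhibition of Nrf2-driven transcription was scored by luminescence after 18-24 h of compound exposure at 37 °C.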
Each line names hits and unclear results; the compound was inactive in the other large screens. An excerpt weighted towards active compounds, which were near 2.3% of everything screened. Unless noted, calls follow the shape of the dose curve; as a rule, active = well fitted curve in the direction sought with a large enough effect; inconclusive = small, poorly fitted or top-dose-only effect, or another doubt; inactive = no such curve, though single readings can be large; an effect the other way counts as inactive or inconclusive.

COCCCNC(=S)Nc1cccc2ncccc12	Nrf2 inh 13µM
Cc1c(C(=O)Nc2ccc(-c3nnc4n3CCCCC4)cc2)oc2c1ccc1ccccc12	Anesthetic bind inconclusive, A549 viability inconclusive, Nrf2 inh 9.2µM
CC(=O)c1ccc(NC(=O)COc2ccccc2-c2nc(C)no2)cc1	Nrf2 inh inconclusive (no result: Giardia kill)
O=C1CSC2(C(=O)N(Cc3cccc(F)c3)c3ccccc32)N1c1cccc(C(F)(F)F)c1 (configuration not stated)	Nrf2 inh 23µM (no result: Giardia kill)
CCCC(C)C(=O)Nc1nc(C)c(-c2csc(Nc3ccccc3OC)n2)s1 (configuration not stated)	Anesthetic bind inconclusive
O=C(Cn1c(=O)n(-c2ccc(Cl)cc2)c(=O)c2sc3ccccc3c21)NC1CCCC1	none (no result: Giardia kill)
CCCCN1C(C(=O)c2ccccc2)=C(OC(C)=O)c2ccccc2S1(=O)=O	A549 viability inconclusive, Nrf2 inh 8.2µM (no result: Giardia kill)
Cn1nc(C(=O)Nc2ccc(Cl)cc2)cc1C(=O)Nc1ccc(Cl)cc1	none
CC(=O)c1c(C)[nH]c(C(=O)OCC(=O)N2CCN(S(=O)(=O)c3ccc(C)cc3)CC2)c1C	Nrf2 inh 16µM (no result: Anesthetic bind)
Cc1ccc(NC(=O)c2cc(-c3ccc4c(c3)OCO4)on2)cc1	none
CC1=C(C(=O)Nc2ccc(Cl)cc2)C(c2ccccc2)n2ncc(C(=O)Nc3ccccc3)c2N1 (configuration not stated)	Nrf2 inh 16.4µM (no result: Giardia kill)
O=C(/C=C/Nc1cccc(O)c1)c1ccccc1	Nrf2 activator 14µM
CCCCC(=O)OC1=C(C(=O)c2ccccc2)N(CC)S(=O)(=O)c2ccccc21	A549 viability inconclusive, Nrf2 inh inconclusive (no result: Giardia kill, IDH1 R132H inh)
O=C(N/N=C\c1ccco1)Nc1cccc(Cl)c1	Nrf2 activator 5.01µM, Giardia kill inconclusive, Nrf2 inh inconclusive
CC1=CC(C)(C)N(C(=O)CSc2nnc(C)s2)c2ccc(C)cc21	Nrf2 inh inconclusive
COC(=O)C(NNc1ccc(F)cc1)(NC(=O)c1ccccc1)C(F)(F)F (configuration not stated)	Nrf2 inh 23µM
CC(=O)Nc1ccc(S(=O)(=O)N2CCC(c3nc4ccc(C)cc4[nH]3)CC2)cc1	none
CCC(/C=C1\Oc2ccc(OC)cc2N1C)=C\c1sc2ccccc2[n+]1CCCS(=O)(=O)[O-]	none (no result: Anesthetic bind)
CC(=O)NC(CC(=O)OCC(=O)N1CCN(S(=O)(=O)c2ccc(Cl)cc2)CC1)c1ccccc1 (configuration not stated)	none (no result: Anesthetic bind)
Cc1noc(Cn2c(=O)c3ccccc3n(CC(=O)Nc3cccc(Cl)c3C)c2=O)n1	none (no result: Giardia kill)
COc1ccc(CC(=O)Nc2ncc([N+](=O)[O-])s2)cc1OC	Giardia kill -89
CCCCCCOc1ccc(C(=O)NCCCn2ccnc2)cc1	Anesthetic bind 14µM, Nrf2 inh inconclusive
Cc1nn(Cc2c(F)c(F)c(F)c(F)c2F)c(C)c1NC(=O)c1ccc(COc2ccc(Cl)cc2Cl)o1	Nrf2 inh 16µM
Cc1cc(S(=O)(=O)Nc2cc(C)c(O)c(C)c2)c(C)s1	Nrf2 activator inconclusive, Anesthetic bind inconclusive, Nrf2 inh 10µM
CC(C)(C)OC(=O)N[C@@H](Cc1ccccc1)c1nnc(SCC(=O)c2ccc(Cl)cc2)o1	Nrf2 inh 25.9µM
Cc1c(CN(C)C(=O)CSc2nc(-c3ccco3)cc(C(F)(F)F)n2)cnn1C	Nrf2 inh 16µM
COc1cc(C(C(=O)NC2CCCC2)N(Cc2ccco2)C(=O)c2snc(C(N)=O)c2N)cc(OC)c1OC (configuration not stated)	none
CC(=O)N1CCc2c(sc(NC(=O)c3ccc([N+](=O)[O-])o3)c2C#N)C1	Nrf2 activator inconclusive, Giardia kill -88, A549 viability 21µM, Nrf2 inh 26µM
COc1ccccc1NS(=O)(=O)c1cc2c(cc1Cl)NC(=O)CO2	Nrf2 inh inconclusive (no result: Giardia kill)

Assay outcomes as filed in PubChem.
